# Screening results: PubChem BioAssay, National Center for Advancing Translational Sciences (NCATS)
# Rows were chosen to be rich in hits. Some 21% of all compounds tested hit in one or more screens of this group.
# Shiga inhibitor – inhibitors of Shiga toxin in Vero cells; Vero cells, Shiga toxin protein synthesis inhibition reporter; inhibition, % at 38.7 µM; 290,000 compounds, 9.2% hits; AID 2315; in the data active means inhibition mostly above about 28%, no sharp cut-off; inactive means mostly below about 43%; further: 0% is about no effect
# HCV inh – blocks hepatitis C virus; 340,000 compounds, 3.4% hits; Huh7.5.1 HCVcc-Cre infection, luciferase reporter, 44 h; AID 651820; Potency, µM (top dose mostly 41.8 µM), without a hit: at the highest dose activity change, negative = inhibition, actives largely listed as inhibitors; further: potency means the concentration at half of the fitted maximal effect; on the % scale 0 is the no-effect control and ±100 the full control effect
#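 Seed cells (1,000/well) for 4 h; treat with compound and infect with HCVcc-Cre, moi about 0.5. Incubate 44 h, then detect luciferase activity.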
# CHX counter – counter-screen hit for Shiga toxin inhibitors, cycloheximide | cell reporter, cycloheximide protein synthesis inhibition counterscreen | max response, % | 300,000 compounds, 12% hits | AID 2314; in the data active means max response mostly above about 13%, no sharp cut-off; inactive means mostly below about 14%; further: read at 38.3 µM for the half of the compounds with a filed dose; 0% is about no effect
# Pf growth 96h – inhibits malaria parasite growth, 96 h. 320,000 compounds, 6.9% hits. P. falciparum luciferase reporter growth, 96 h. Potency, µM (series often up to 28.7 µM), for inactives: top-dose activity change, negative = inhibition, most hits filed as inhibitors; further: potency means the concentration at half of the fitted maximal effect; on the % scale 0 is the no-effect control and ±100 the full control effect
#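 Infected RBCs, 2% Hct / 0.05% parasitemia final; luciferase-reporter P. falciparum; cpd 96 h, 37 C, 5% CO2; luciferase detection reagent; luminescence.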
# Pf growth 48h – inhibits P. falciparum growth in the first generation, 48 h | P. falciparum luciferase growth in erythrocytes, 48 h | Potency, µM (top dose mostly 28.7 µM), inactives show at the top dose activity change, negative = inhibition, hits mostly inhibitors | 310,000 compounds, 5.9% hits | AID 504832; further: potency means the concentration at half of the fitted maximal effect; on the % scale 0 is the no-effect control and ±100 the full control effect
#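 Growth was read as firefly luciferase luminescence after a 48 h, 37 C, 5% CO2 exposure of compounds to reporter-bearing P. falciparum cultures (0.1% parasitemia, 2% hematocrit final) in Albumax-supplemented RPMI 1640.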
# AMA1-RON2 inh – disrupts binding of P. falciparum AMA1 to RON2; AlphaScreen AMA1-biotinylated RON2 peptide binding; Potency, µM (highest dose often 58.2 µM), for inactives: top-dose activity change, negative = inhibition, hits mostly inhibitors; 360,000 compounds, 0.2% hits; AID 720542;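 further: potency means the concentration at half of the fitted maximal effect; 0% = vehicle wells and -100% = peptide control; nearly all actives have a fitted effect of over 45% in size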
#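 AMA1 (3D7) with his tag at 25 nM final met compounds first, then biotinylated RON2 peptide at 25 nM; detection used donor plus acceptor beads, 10 µg/mL apiece, read by AlphaScreen after 30 min at room temperature.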
# Numbers without * were called inactive; ? = inconclusive; nt = no result given; [ ] = another dose, or the depositor's remark. Unless noted, the call rests on the fitted dose curve; in most records, active means well fitted curve in the direction sought with a large enough effect; inconclusive means small, poorly fitted or top-dose-only effect, or another doubt; inactive means no such curve, though single readings can be large; an effect the other way counts as inactive or inconclusive.
SMILES,Shiga inhibitor,HCV inh,CHX counter,Pf growth 96h,Pf growth 48h,AMA1-RON2 inh
Oc1ccc(/C=N/Nc2ccc(Cl)nn2)c(O)c1O,1.0,?,11.9,?,15.7%,?
Cc1c[n+]([O-])cc(C)c1[N+](=O)[O-],nt,8.4%,nt,nt,nt,-3.1%
O=C(Nc1ccccc1Cl)OC1CCCCC1,99.7*,19.6%,21.9,50.4%,37.1%,54.7%
COc1ccc(/C=C2\N=C(c3ccc(C)cc3)OC2=O)cc1,nt,22.4%,1.1,322.0%,28.6%,13.7%
O=C1c2cccc3cccc(c23)C(=O)N1CCN1CCN(C(=S)Nc2ccc(Cl)cc2)CC1,-6.2,-13.6%,-1.3,237.9%,27.6%,1.2%
CCOC(=O)C1=C(C)NC2=C(C(=O)CC(C)(C)C2)C1c1ccc(N(C)C)cc1 (stereo unspecified),-2.4,?,-2.3,?,11.7µM*,-3.4%
O=C(NC1CCCCC1)C(c1cccnc1)N(C(=O)CCl)c1ccccc1Cl (stereo unspecified),-3.1,3.16µM*,-2.9,38.5%,?,-20.6%
CC(C)CNc1ncnc2c1ncn2[C@H]1CN(Cc2ccc(-c3ccccc3)cc2)C[C@@H](CO)O1,nt,nt,nt,nt,nt,-15.7%
COc1ccc(Nc2nc(N3CCOCC3)nc(N3CCOCC3)n2)cc1,-14.6,?,-1.3,-21.2%,0.0%,5.5%
O=C(Nc1cccc(C(F)(F)F)c1)NC1CCCCC1,15.4,-4.9%,16.1,nt,nt,16.3%
CCN(CC)C(=O)CSc1nnc(-c2ccccc2)n1N,-6.6,9.4%,20.5,-4.3%,15.9%,1.2%
Nc1nonc1-n1nnc(C(=O)N/N=C/c2cccnc2)c1-c1ccccc1,-7.6,4.0%,-8.3,11.7µM*,?,-7.7%
O=C(c1cc(-c2ccccc2O)on1)N1CCOCC1,79.6*,7.2%,31.0*,211.8%,114.4%,2.4%
CCOC(=O)[C@@H]1[C@H]2COc3cc(OC)ccc3[C@@H]2N2C(=O)N(c3ccccc3)C(=O)[C@@]12C,nt,-11.1%,nt,nt,nt,-1.5%
CC(C)NC(=O)C1CCN(C(=O)c2cc3sccc3n2Cc2ccc(F)cc2)CC1,-11.9,?,5.7,nt,nt,9.1%
Cc1cc(-c2nnc(-c3ccccc3)c(-c3ccccc3)n2)c(C)o1,-8.7,?,-4.3,?,13.1µM*,33.7%
Cc1csc(NC(=O)c2cccn2C)n1,102.1*,0.6%,61.8*,316.5%,280.8%,-8.7%
CC(C)CNC(=O)COCc1cc(-c2ccc3c(c2)OCO3)on1,99.9*,23.1%,38.1*,-38.1%,32.0%,-2.3%
O=C(c1cc2ccccc2oc1=O)N1CCN(CCc2ccccc2)CC1,42.1,5.6%,7.8,9.28µM*,6.5%,-6.8%
CC1Cc2cc(/C(O)=C3/C(=O)C(=O)N(CCCn4ccnc4)C3c3cccc([N+](=O)[O-])c3)ccc2O1 (stereo unspecified),9.8,15.8%,-1.1,21.6%,50.5%,13.0%
CCC1CCCCN1C(=O)CSc1nnc(CNC(=O)COc2ccc(Cl)cc2)o1 (stereo unspecified),8.8,-9.4%,1.6,10.0%,nt,10.3%
CN(C[C@H](CC1CCCCC1)N(C[C@H](Cc1ccccc1)N(CCc1ccccc1)N=O)N=O)N=O,-3.8,-20.6%,-3.0,?,13.1µM*,-2.4%
CC(C)n1c(NCCO)nc2ccccc21,-10.7,3.9%,-4.7,?,38.4%,21.0%
O=C(NC(=S)Nc1ccc2cn[nH]c2c1)c1ccccc1,78.7*,?,40.9*,148.6%,359.4%,4.3%
C/C(=N\NC(N)=S)c1ccc(-n2ccnc2)cc1,-6.3,?,-3.1,?,?,93.9%
CCOc1cccc(C(=O)Nc2cccc(C(=O)NC(C)(C)C)c2)c1,-7.4,?,6.0,8.4%,-5.6%,8.6%[2.32 µM]
